Compound activity deposited in PubChem BioAssay by National Center for Advancing Translational Sciences (NCATS).
G9a block = qHTS Assay for Inhibitors of Histone Lysine Methyltransferase G9a; Potency, µM (doses to about 102 µM), for inactives: top-dose activity, negative = inhibition, hits mostly inhibitors; G9a H3K9 monomethylation, AlphaScreen, 2 h; 350,000 tested, 8.8% active; further: on the % scale 0 is the no-effect control and ±100 the full control effect; nearly all actives have a fitted effect of over 75% in size
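Methyltransferase reactions run at room temperature for 2 h (20 nM enzyme, 500 nM biotin-H3K9 peptide, 20 uM SAM) after a 15 min compound preincubation; product detected by AlphaScreen beads and anti-H3K9me1 antibody.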
BAZ2B inh = qHTS Assay for Inhibitors of BAZ2B. Bromodomain adjacent to zinc finger domain protein 2B (Homo sapiens), Q9UIF8. AlphaScreen BAZ2B-H3K14Ac peptide displacement. Potency, µM (top dose mostly 114 µM), inactives show at the highest dose activity change, negative = inhibition, hits mostly inhibitors. 360,000 tested, 4.4% active; further: on the % scale 0 is the no-effect control and ±100 the full control effect; nearly all actives have a fitted effect of over 60% in size
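AlphaScreen displacement: compounds (up to 110uM) incubated 30 min at room temperature with a preformed 50 nM BAZ2B/50 nM biotinylated H3K14Ac peptide complex in PBS pH 7.4 with Tween-20. Donor and acceptor beads at 10 ug/mL final added, 20 min light-protected before reading.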
Sfp PPTase inh = qHTS Assay for Inhibitors of Bacillus subtilis Sfp phosphopantetheinyl transferase (PPTase). AID 1490, 2009. 310,000 tested, 3.5% active. Potency, µM, without a hit: largest response in the series, negative = inhibition, usual class: inhibitors. Biochemical Sfp PPTase activity, qHTS. 4'-phosphopantetheinyl transferase ffp (Bacillus subtilis), Q9F4F7;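 further: the enzyme is Sfp with the accession as filed and its product quenches rhodamine fluorescence; 0% = enzyme reaction without inhibitor and -100% = no enzyme wells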
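Fluorescence-quenching assay with 15 nM Sfp, 5 uM rhodamine-CoA and 12.5 uM BHQ-2-labelled ybbR peptide in pH 7.6 Hepes/MgCl2 buffer. Enzyme was pre-incubated with compound for 15 min at room temperature. Rate was taken from the 30-min fluorescence change (525/598 nm).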
JMJD2A Tudor = qHTS Assay for Inhibitors of JMJD2A-Tudor Domain. Potency, µM (titrated, usually from 114 µM), without a hit: at the top dose activity change, negative = inhibition, usual class: inhibitors. AlphaScreen JMJD2A-Tudor / H3K4me3 peptide binding. Lysine-specific demethylase 4A (Homo sapiens), O75164. 390,000 tested, 4.4% active; further: on the % scale 0 is the no-effect control and ±100 the full control effect; nearly all actives have a fitted effect of over 50% in size
Target sequence (O75164 whole entry, looked up, the tested form may be a part): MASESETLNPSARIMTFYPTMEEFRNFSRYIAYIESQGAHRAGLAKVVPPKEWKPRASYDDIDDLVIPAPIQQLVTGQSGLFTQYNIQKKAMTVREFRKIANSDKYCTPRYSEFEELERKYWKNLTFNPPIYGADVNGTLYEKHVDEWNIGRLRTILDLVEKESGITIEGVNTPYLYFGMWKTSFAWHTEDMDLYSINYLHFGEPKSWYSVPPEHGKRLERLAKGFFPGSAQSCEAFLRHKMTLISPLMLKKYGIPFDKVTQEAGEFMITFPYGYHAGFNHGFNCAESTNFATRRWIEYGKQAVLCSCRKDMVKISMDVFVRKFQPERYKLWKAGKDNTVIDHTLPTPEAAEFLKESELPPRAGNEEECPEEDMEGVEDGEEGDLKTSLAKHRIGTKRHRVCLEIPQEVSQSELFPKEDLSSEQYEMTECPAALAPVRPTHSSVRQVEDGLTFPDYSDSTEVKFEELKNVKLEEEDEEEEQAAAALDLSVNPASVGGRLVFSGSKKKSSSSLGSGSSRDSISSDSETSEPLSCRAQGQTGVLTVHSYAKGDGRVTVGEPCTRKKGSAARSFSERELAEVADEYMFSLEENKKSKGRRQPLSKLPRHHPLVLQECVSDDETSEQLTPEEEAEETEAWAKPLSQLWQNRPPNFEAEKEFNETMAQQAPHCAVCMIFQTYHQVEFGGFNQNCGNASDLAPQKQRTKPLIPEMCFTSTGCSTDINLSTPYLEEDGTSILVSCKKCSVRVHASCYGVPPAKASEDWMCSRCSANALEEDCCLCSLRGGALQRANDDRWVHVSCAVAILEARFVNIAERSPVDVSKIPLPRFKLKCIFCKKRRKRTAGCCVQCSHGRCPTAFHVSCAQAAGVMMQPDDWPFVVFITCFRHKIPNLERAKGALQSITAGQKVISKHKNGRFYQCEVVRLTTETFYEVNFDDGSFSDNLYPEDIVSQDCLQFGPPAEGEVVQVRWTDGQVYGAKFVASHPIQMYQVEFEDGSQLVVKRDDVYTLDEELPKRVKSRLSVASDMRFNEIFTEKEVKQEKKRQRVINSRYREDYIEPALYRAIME
HP1b chromo inh = HTS for Inhibitors of HP1-beta Chromodomain Interactions with Methylated Histone Tails; 390,000 tested, 0.56% active; AlphaScreen HP1-beta / biotin-H3K9me3 peptide binding; Potency, µM (doses to about 114 µM), for inactives: at the highest dose activity change, negative = inhibition, usual class: inhibitors; further: nearly all actives have a fitted effect of over 70% in size
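HP1-beta protein (50 nM final) preincubated 30 min at room temperature with biotinylated H3(1-18)K9me3 peptide (50 nM) in PBS pH 7.4, 0.01% Tween-20, then compound added for 30 min. AlphaScreen streptavidin donor/nickel chelate acceptor beads (10 ug/mL final), 30 min dark, luminescence read.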
Numbers without * were called inactive; ! = not active in a repeat; [ ] = remark or other dose. An excerpt weighted towards active compounds, which were near 12% of everything screened. The call rests on the fitted dose curve; in most records, active means well fitted curve in the direction sought with a large enough effect; inconclusive means small, poorly fitted or top-dose-only effect, or another doubt; inactive means no such curve, though single readings can be large; an effect the other way counts as inactive or inconclusive. Potency means the concentration at half of the fitted maximal effect.

`CCCCOc1ccc(N(CC(=O)NC2CCCCC2)C(=O)CCC(=O)Nc2ccccn2)cc1` gave G9a block 13%, BAZ2B inh 0%, Sfp PPTase inh 12%, JMJD2A Tudor 14% and HP1b chromo inh 11%.
`CCOC(=O)c1sc(NC(=O)C(C)Oc2ccc(OC)cc2)c(C(=O)OCC)c1C` (configuration not stated) gave G9a block -17%[59 µM], BAZ2B inh 5%, JMJD2A Tudor -25% and HP1b chromo inh 44%.
`CC1=C[C@@H](O)CC(C)(C)[C@@H]1/C=C/C(C)=C/C=C/C(C)=C/C=C/C=C(C)/C=C/C=C(C)/C=C/C1=C(C)C[C@H](O)CC1(C)C` gave G9a block inconclusive and Sfp PPTase inh 50µM*.
For O=C(Cc1ccccc1)n1nc(-c2ccco2)nc1SCc1ccccc1 the results were G9a block 27%[12.7 µM], BAZ2B inh -37%, Sfp PPTase inh 13%, JMJD2A Tudor 89µM* and HP1b chromo inh 20%.
O=C(NCCCn1ccnc1)/C(=C/c1ccco1)NC(=O)c1cccs1 was read as G9a block inconclusive, BAZ2B inh 79µM*, Sfp PPTase inh 3%, JMJD2A Tudor -8%[11.4 µM] and HP1b chromo inh 30%.
For Cc1ccc(Nc2nc(N)nc(CN3CCCCCC3)n2)cc1 the results were G9a block inconclusive, BAZ2B inh 11µM*, Sfp PPTase inh -10%, JMJD2A Tudor 50µM* and HP1b chromo inh 28%.
`Oc1ccc(/C=N/N=C/c2ccc(O)cc2)cc1` gave G9a block inconclusive, BAZ2B inh -29%, Sfp PPTase inh 23%, JMJD2A Tudor -25% and HP1b chromo inh 28%.
Screening CN(C(=S)NC(=O)c1ccc(F)cc1)C1CCCCC1 returned G9a block 16%, BAZ2B inh -26%, Sfp PPTase inh -1%, JMJD2A Tudor -24% and HP1b chromo inh 39%.
For COc1ccc(-c2cc3ccccc3[nH]2)cc1 the results were BAZ2B inh -21%, Sfp PPTase inh 5%, JMJD2A Tudor 7.1µM* and HP1b chromo inh inconclusive.
Screening CC(=O)N1CCN(c2ccc(NCc3ccc(F)cc3)cc2)CC1 returned G9a block 7.9µM*, BAZ2B inh -35%, Sfp PPTase inh 40µM*, JMJD2A Tudor inconclusive and HP1b chromo inh 6%.
`Cc1nc2nc(SCc3c(F)cccc3Cl)nn2c(C)c1Cc1ccccc1` gave G9a block 14%[59 µM], BAZ2B inh 2%, JMJD2A Tudor 0% and HP1b chromo inh 30%.
For c1cncc(CNc2ncnc3ccc(-c4cccnc4)cc23)c1 the results were G9a block 1%[12.7 µM], BAZ2B inh -25%, Sfp PPTase inh 79µM*, JMJD2A Tudor inconclusive and HP1b chromo inh 41%.
`COc1ccc(-c2cc3nccc(-c4cc(Cl)c(C)cc4O)n3n2)cc1` gave G9a block 0%[59 µM], BAZ2B inh -6%, JMJD2A Tudor -29% and HP1b chromo inh 10%.
O=C(C=C1SCCS1)/C=C/c1ccco1 was read as G9a block 40µM*, BAZ2B inh 50µM*, Sfp PPTase inh 45µM*, JMJD2A Tudor 45µM* and HP1b chromo inh inconclusive.
For CC1(C)CC(=O)c2cc(NC(=O)c3ccccc3)c(=O)oc2C1 the results were G9a block -22%, BAZ2B inh -1%, Sfp PPTase inh 9%, JMJD2A Tudor 79µM* and HP1b chromo inh 6%.
`COc1ccc(NC(=O)C2C3C=CC(C3)C2C(=O)NCc2ccco2)c(OC)c1` (configuration not stated) gave G9a block -2%[59 µM], BAZ2B inh -8%, Sfp PPTase inh -4%, JMJD2A Tudor -6% and HP1b chromo inh 18%.
COc1ccccc1CNS(=O)(=O)c1ccc(-n2cnnn2)c(OC)c1 was read as G9a block 28µM*, BAZ2B inh -18%, Sfp PPTase inh -9%, JMJD2A Tudor -10% and HP1b chromo inh -17%.
Screening CC(C)(C)c1cc[n+](-c2[nH]c(=O)sc2/C=N/N=C(\[O-])c2cccnc2)cc1 returned G9a block inconclusive, BAZ2B inh 3%, Sfp PPTase inh -15%, JMJD2A Tudor -16% and HP1b chromo inh 37%.
Cc1cc(O)c(C=O)c2c1C(=O)Oc1c(C)c(O)c3c(c1O2)C(O)OC3=O (configuration not stated) was read as G9a block inconclusive and Sfp PPTase inh -67%.
For FC(F)c1nc2ccccc2[nH]1 the results were BAZ2B inh 40µM*, Sfp PPTase inh inconclusive, JMJD2A Tudor -8% and HP1b chromo inh 23%.
`COc1ccc2c(c1)Cc1sc(NC(=O)c3ccccc3C)nc1-2` gave G9a block inconclusive, BAZ2B inh -9%, JMJD2A Tudor inconclusive and HP1b chromo inh 2%.
CC1(C)CC(N2CCCC2)=CC(=[N+]2CCCCCC2)C1 was read as G9a block inconclusive, BAZ2B inh inconclusive, Sfp PPTase inh -2%, JMJD2A Tudor inconclusive and HP1b chromo inh 4%.
Screening Cc1c(C(=O)N(Cc2ccc(N(C)C)cc2)CC2CCCO2)oc2ccccc12 (configuration not stated) returned G9a block 14µM*!, BAZ2B inh 11µM*, Sfp PPTase inh -12%, JMJD2A Tudor 28µM* and HP1b chromo inh inconclusive.
`COc1cc(OC)c(N(C)C(=O)c2c(C)oc3ncnc(N4CCCCC4)c23)cc1Cl` gave G9a block -24%[59 µM], BAZ2B inh 7%[57.1 µM], JMJD2A Tudor -12% and HP1b chromo inh 13%.
CNc1sc(C(=O)c2ccc(F)cc2)c(N)c1-c1nc2ccccc2s1 was read as G9a block 8.9µM*, BAZ2B inh 50µM*, Sfp PPTase inh -19%, JMJD2A Tudor inconclusive and HP1b chromo inh -29%.
CCN(CC)S(=O)(=O)c1ccc(/C=C/C(=O)Nc2ccc(N3CCOCC3)cc2)cc1 was read as G9a block 45µM*, BAZ2B inh inconclusive, Sfp PPTase inh 9%, JMJD2A Tudor inconclusive and HP1b chromo inh -18%.
Screening CCN(CC(=O)NCc1ccc(F)cc1)C(=O)c1ccc(Cl)cc1 returned G9a block 14%, BAZ2B inh -1%, Sfp PPTase inh 11%, JMJD2A Tudor -7% and HP1b chromo inh 21%.
CCOC(=O)c1c(N)sc(C(O)(C(F)(F)F)C(F)(F)F)c1-c1ccc(OC)cc1OC was read as G9a block 79µM*, BAZ2B inh inconclusive, Sfp PPTase inh -5%, JMJD2A Tudor -23% and HP1b chromo inh 26%.
